Data on 30 compounds can be found in PubChem BioAssay (NCATS).

Experiment [1] in a line: Quantitative High-Throughput drug screen in 47 multiple myeloma cell lines against the NCATS MIPE library collection: ARP1_JJKsccF8 cell viability assay (AID 1918928; also: nearly all actives have a fitted effect of over 40% in size; also: potency is read from the fitted curve at half-maximal effect). Summed up:
(§1)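 ATP readout (CellTiter-Glo), 48 h drug incubation, 37 °C/5% CO2, 500 cells per well; normalisation to DMSO (100%) and media-only (0%) controls.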

The nature of experiment [2]: Quantitative High-Throughput drug screen in 47 multiple myeloma cell lines against the NCATS MIPE library collection: KMM1_JCRB cell viability assay (AID 1918960). Also: nearly all actives have a fitted effect of over 30% in size. Also: potency is read from the fitted curve at half-maximal effect.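 As to viability (% of DMSO): 100% = DMSO-treated cells and 0% = medium-only wells.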 Summed up:
as §1

A short description of experiment [3]: Quantitative High-Throughput drug screen in 47 multiple myeloma cell lines against the NCATS MIPE library collection: Karpas417_ECACC cell viability assay (AID 1918961). The settings on record: Karpas417 myeloma viability, CellTiter-Glo ATP luminescence, 48 h; viability (% of DMSO): at 45.8 µM (top of the series). Put shortly:
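qHTS of the MIPE 4.0 collection: 500 myeloma cells/well, 48 h drug exposure at 37C in 5% CO2, then CellTiter-Glo for 5 min at room temperature before luminescence reading.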

Experiment [4] can be described thus: Quantitative High-Throughput drug screen in 47 multiple myeloma cell lines against the NCATS MIPE library collection: EJM_DSMZ cell viability assay (AID 1918926; also: nearly all actives have a fitted effect of over 30% in size; also: potency is read from the fitted curve at half-maximal effect). Summed up:
(§2)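 Myeloma cells (500 per well) were exposed to MIPE 4.0 compounds by pin transfer and incubated 48 hours at 37C, 5% CO2. Viability was read as ATP by CellTiter-Glo luminescence, normalised to DMSO (100%) and media-only (0%) wells.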

A short description of experiment [5]: Quantitative High-Throughput drug screen in 47 multiple myeloma cell lines against the NCATS MIPE library collection: ARD_JJKsccE7 cell viability assay (AID 1918929; also: potency is read from the fitted curve at half-maximal effect). Put shortly:
as §2

Experiment [6] is described as follows: Quantitative High-Throughput drug screen in 47 multiple myeloma cell lines against the NCATS MIPE library collection: AMO1_DSMZ cell viability assay (AID 1918927; also: nearly all actives have a fitted effect of over 30% in size; also: potency is read from the fitted curve at half-maximal effect). Put shortly:
as §2

The nature of experiment [7]: Quantitative High-Throughput drug screen in 47 multiple myeloma cell lines against the NCATS MIPE library collection: Karpas620_DSMZ cell viability assay (AID 1918959). Also: nearly all actives have a fitted effect of over 30% in size. Also: potency is read from the fitted curve at half-maximal effect. Summed up:
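Inhibition of cell viability is measured here. Each line was plated at 500 cells per well, treated with MIPE 4.0 drugs, kept 48 hours at 37C, then assayed for ATP content by CellTiter-Glo luminescence.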

Records with an inconclusive call do not appear. The source made the active and inactive calls. Calls follow the shape of the dose curve; as a rule, active = well fitted cell-killing curve with a large enough effect; inconclusive = small, poorly fitted or top-dose-only effect, or effect the other way; inactive = no such curve, though single readings can be large or run the other way.

As to `Cc1ccc(C(=O)N(CCCN)[C@@H](c2nc3cc(Cl)ccc3c(=O)n2Cc2ccccc2)C(C)C)cc1`, the Potency result in experiment [1] and in experiment [3] was “inactive” in each case. In addition, in experiment [2], the Potency was 0.001 µM (active).

As to `CC1C(=O)OC2C(O)C34C5CC(C(C)(C)C)C36C(OC(=O)C6O)OC4(C(=O)O5)C12O` (configuration not stated), the Potency result in experiment [4] and in experiment [2] was “inactive” each time.

Regarding `COc1cc([C@@H]2c3cc4c(cc3[C@@H](O[C@@H]3O[C@@H]5CO[C@@H](C)O[C@@H]5[C@H](O)[C@@H]3O)[C@H]3COC(=O)[C@H]23)OCO4)cc(OC)c1O`, the Potency entry in experiment [5] was “inactive”.

Turning to `C[C@H](CCC(=O)O)[C@H]1CC[C@H]2[C@H]3[C@@H](CC[C@]12C)[C@@]1(C)CC[C@@H](O)C[C@H]1C[C@@H]3O`, in experiment [4], the Potency entry was “inactive”. Also, the Potency in experiment [1] is 1.48 µM (active).

Consider `Nc1nc(Cl)nc2c1ncn2[C@@H]1O[C@H](CO)[C@@H](O)[C@H]1F`, for which the Potency was 0.0418 µM (active) in experiment [6], 2.35 µM (active) in experiment [1] and 0.469 µM (active) in experiment [7].

Consider `CCCCc1ccc(NS(=O)(=O)c2ccc(C)c(C(=O)N3CCN(c4cccc(C)c4C)CC3)c2)cc1`, for which the Potency entry in experiment [6], in experiment [7] and in experiment [2] was “inactive” in each case. The Potency in experiment [1] was 20.9 µM (active).

For `CN(C)CCOc1ccc(C(=C(CCCl)c2ccccc2)c2ccccc2)cc1`, the Potency in experiment [4] is 18.7 µM (active). The Potency result in experiment [6], in experiment [1], in experiment [5], in experiment [2] and in experiment [3] was “inactive” each time.

For the compound `COc1cc(N2CCN(C)CC2)ccc1Nc1nc(N)c(C(=O)c2c(Cl)cccc2Cl)s1`, the results for the Potency in experiment [4], in experiment [6] and in experiment [2] were 23.5 µM (active), 18.7 µM (active) and 18.7 µM (active), respectively.

As to `CN(C)CCOc1cc(-c2cn[nH]c2)ccc1NC(=O)C1COc2ccccc2O1` (configuration not stated), the Potency result in experiment [5] and in experiment [7] was “inactive” each time. Besides, in experiment [3], the viability (% of DMSO) was 64.1% (active).

Take `CC[C@H](C=C[C@@H](C)[C@H]1CC[C@H]2[C@@H]3CC=C4C[C@@H](O)CC[C@]4(C)[C@@H]3CC[C@]12C)C(C)C`: the Potency in experiment [4] was 7.24 µM (active). Besides, the Potency result in experiment [1], in experiment [5], in experiment [7] and in experiment [2] was “inactive” in each case.

As for `CCCCN(CCCC)CC(O)c1cc(Cl)cc2c1-c1ccc(Cl)cc1C2=Cc1ccc(Cl)cc1` (configuration not stated), the Potency in experiment [4] was 16.6 µM (active). Also, the Potency entry in experiment [6], in experiment [5] and in experiment [7] was “inactive” in each case.

As for `NC(=O)c1nnn(Cc2cc(Cl)c(C(=O)c3ccc(Cl)cc3)c(Cl)c2)c1N`, the Potency in experiment [2] is 5.9 µM (active). The Potency result in experiment [3] is “inactive”.

Consider `COc1ccc2cc1Oc1ccc(cc1)C[C@H]1c3cc(c(OC)cc3CCN1C)Oc1c(OC)c(OC)cc3c1[C@H](C2)N(C)CC3`, for which the values for the Potency in experiment [6], in experiment [7] and in experiment [2] were 7.43 µM (active), 5.26 µM (active) and 5.9 µM (active), respectively.

For the compound `CC1CNc2c(cccc2S(=O)(=O)N[C@@H](CCCN=C(N)N)C(=O)N2CC[C@@H](C)C[C@@H]2C(=O)O)C1` (some centres not stated), in experiment [4], the Potency result was “inactive”. Moreover, the Potency in experiment [7] is 23.5 µM (active).

With `O=[N+]([O-])c1ccc(Nc2ccccc2-c2ccccc2)c2nonc12`, in experiment [1], the Potency result is “inactive”. The Potency in experiment [7] was 20.9 µM (active).

`Cc1cc(OCCCS(C)(=O)=O)cc(C)c1-c1cccc(COc2ccc3c(c2)OC[C@H]3CC(=O)O)c1`: the Potency entry in experiment [4] and in experiment [5] was “inactive” in each case. In addition, the Potency in experiment [7] was 5.9 µM (active).

As for `Cc1cc2nc3c(=O)[nH]c(=O)nc-3n(CC(O)C(O)C(O)CO)c2cc1C` (configuration not stated), the Potency was 1.18 µM (active) in experiment [4] and 4.69 µM (active) in experiment [1].

`Cc1cc(NC(=O)Nc2ccc(N(C)C)cc2)c2cc(F)cc(F)c2n1`: the Potency entry in experiment [4], in experiment [6] and in experiment [2] was “inactive” each time.

Consider `CC(C)CN(C[C@H](O)[C@H](Cc1ccccc1)NC(=O)O[C@H]1CCOC1)S(=O)(=O)c1ccc(N)cc1`, for which the Potency result in experiment [6], in experiment [7] and in experiment [2] was “inactive” each time.

`CNc1nc(-c2ccc3c(N)n[nH]c3c2)cc(N2C[C@@H](C(=O)NC3CCCCC3)CC[C@@H]2C)n1`: the Potency was 20.9 µM (active) in experiment [6], 11.8 µM (active) in experiment [1], 8.33 µM (active) in experiment [5] and 20.9 µM (active) in experiment [7].

On to `CCOC(=O)N1c2ccc(C(F)(F)F)cc2[C@@H](N(Cc2cc(C(F)(F)F)cc(C(F)(F)F)c2)C(=O)OC)C[C@H]1CC`, for which the Potency entry in experiment [6], in experiment [7] and in experiment [2] was “inactive” throughout. Further, the Potency in experiment [1] was 4.69 µM (active).

`CC(C)(C)c1[nH]cnc1C=c1[nH]c(=O)c(=Cc2ccccc2)[nH]c1=O`: the Potency entry in experiment [6], in experiment [5] and in experiment [2] was “inactive” each time.

Consider `COc1cc2c(cc1OC)[C@@H]1Cc3ccc(OC)c(OC)c3CN1CC2`, for which the results for the Potency in experiment [4] and in experiment [1] were 10.5 µM (active) and 13.2 µM (active), respectively. Moreover, the Potency entry in experiment [6] and in experiment [7] was “inactive” throughout.

For `COc1c(C)c2c(c(O)c1CC=C(C)CCC(=O)O)C(=O)OC2`, the Potency is 0.935 µM (active) in experiment [6] and 6.62 µM (active) in experiment [1]. Further, the Potency result in experiment [7] and in experiment [2] was “inactive” throughout.

Consider `CN1CCN(c2cccc(Nc3nc4c(-c5ccc(S(C)(=O)=O)cc5)cccn4n3)c2)CC1`, for which the Potency in experiment [4] is 4.18 µM (active); in experiment [6], 4.18 µM (active); in experiment [5], 1.32 µM (active); in experiment [7], 0.833 µM (active); in experiment [2] it was 1.66 µM (active).

Turning to `COc1ccc(-c2ccc3ncc4c(c3c2)n(-c2ccc(N3CCNCC3)c(C(F)(F)F)c2)c(=O)n4C)cn1`, the Potency in experiment [4] is 0.0332 µM (active); in experiment [7], 0.0833 µM (active).

For `Cc1ccc(C(=O)N(CCCN)[C@@H](c2oc3cc(Cl)ccc3c(=O)c2Cc2ccccc2)C(C)C)cc1`, the Potency in experiment [6], in experiment [5] and in experiment [2] was 0.001 µM (active) throughout. In addition, the Potency entry in experiment [1] is “inactive”.

With `Cc1ccc(NC(=O)c2cccc(N(C)C)c2)cc1NC(=O)c1ccc(O)cc1`, the Potency in experiment [6] is 0.235 µM (active); in experiment [7] it was 5.9 µM (active).

Regarding `CCC[C@H](Nc1nc(-c2ccc(NC(=O)NCC)c(OC)c2)ncc1C)c1cccnc1`, the Potency was 0.001 µM (active) in experiment [6], 0.0083 µM (active) in experiment [1], 0.001 µM (active) in experiment [5] and 0.001 µM (active) in experiment [2].

Consider `Cc1ccc2c(=O)c3cccc(CC(=O)O)c3oc2c1C`, for which the Potency in experiment [4] was 6.62 µM (active). Moreover, the Potency entry in experiment [6], in experiment [5], in experiment [7] and in experiment [2] was “inactive” in each case.
